Measurements taken from the supplement of paper PMC8975748.
Structures can show the parent of a compound that is named as a salt. ± gives the standard deviation of the averaged measurements.

What was measured:
[1] = tested on: Saccharomyces cerevisiae BY4741 SeMeCo community; experiment: mean cell size (pixel area) (pixels); higher = larger cells; details: 10 µM; 24 h; SM minimal medium
Procedure, shortened: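 Harmony analysis of automated confocal images of paraformaldehyde-fixed yeast gave the mean cell pixel area per well. The yeast was a Saccharomyces cerevisiae BY4741 community carrying four plasmids, each with a fluorescent marker and each complementing one auxotrophy, incubated for 24 h in SM medium containing drug at a final 10 µM in 384-well plates. Results are averaged over 3 replicates. Same SeMeCo high-content imaging drug screen: Selleck FDA-approved drugs at 10 µM, 24 h in SM medium, 384-well plates, 3 replicates.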

[2] = tested on: Saccharomyces cerevisiae BY4741 SeMeCo community; experiment: z-score of prototroph abundance vs DMSO median; higher = larger share of this subpopulation than in DMSO controls; details: 10 µM; 24 h; SM minimal medium; subpopulation (auxotrophy): Prototroph
Procedure, shortened: (§1)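 Four plasmids, each restoring a single auxotrophy and encoding a distinct fluorescent protein, were carried by a Saccharomyces cerevisiae BY4741 community. After overnight growth to OD600 1.0 and dilution to 0.3, 70 µl per well was grown for 24 h in minimal SM medium on 384-well plates acoustically predosed with library drugs at 10 µM final. Following paraformaldehyde fixation, automated confocal microscopy was used, with single-auxotroph fluorescent strains defining thresholds and autofluorescence correction. Subpopulation abundance was then scored as a z-score against the vehicle-well median.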

[3] = tested on: Saccharomyces cerevisiae BY4741 SeMeCo community; experiment: z-score of subpopulation abundance vs DMSO median, subpopulation auxotrophic for M; higher = larger share of this subpopulation than in DMSO controls; details: 10 µM; 24 h; SM minimal medium; subpopulation (auxotrophy): M
Procedure, shortened: as §1

[4] = tested on: Saccharomyces cerevisiae BY4741 SeMeCo community; experiment: z-score of subpopulation abundance vs DMSO median, subpopulation auxotrophic for L; higher = larger share of this subpopulation than in DMSO controls; details: 10 µM; 24 h; SM minimal medium; subpopulation (auxotrophy): L
Procedure, shortened: as §1

[5] = tested on: Saccharomyces cerevisiae BY4741 SeMeCo community; experiment: z-score of subpopulation abundance vs DMSO median, subpopulation auxotrophic for U; higher = larger share of this subpopulation than in DMSO controls; details: 10 µM; 24 h; SM minimal medium; subpopulation (auxotrophy): U
Procedure, shortened: as §1

[6] = tested on: Saccharomyces cerevisiae BY4741 SeMeCo community; experiment: z-score of subpopulation abundance vs DMSO median, subpopulation auxotrophic for H; higher = larger share of this subpopulation than in DMSO controls; details: 10 µM; 24 h; SM minimal medium; subpopulation (auxotrophy): H
Procedure, shortened: as §1

[7] = tested on: Saccharomyces cerevisiae BY4741 SeMeCo community; experiment: z-score of subpopulation abundance vs DMSO median, subpopulation auxotrophic for LU; higher = larger share of this subpopulation than in DMSO controls; details: 10 µM; 24 h; SM minimal medium; subpopulation (auxotrophy): LU
Procedure, shortened: as §1

[8] = tested on: Saccharomyces cerevisiae BY4741 SeMeCo community; experiment: z-score of subpopulation abundance vs DMSO median, subpopulation auxotrophic for LM; higher = larger share of this subpopulation than in DMSO controls; details: 10 µM; 24 h; SM minimal medium; subpopulation (auxotrophy): LM
Procedure, shortened: as §1

[9] = tested on: Saccharomyces cerevisiae BY4741 SeMeCo community; experiment: z-score of subpopulation abundance vs DMSO median, subpopulation auxotrophic for HM; higher = larger share of this subpopulation than in DMSO controls; details: 10 µM; 24 h; SM minimal medium; subpopulation (auxotrophy): HM
Procedure, shortened: as §1

[10] = tested on: Saccharomyces cerevisiae BY4741 SeMeCo community; experiment: z-score of subpopulation abundance vs DMSO median, subpopulation auxotrophic for HU; higher = larger share of this subpopulation than in DMSO controls; details: 10 µM; 24 h; SM minimal medium; subpopulation (auxotrophy): HU
Procedure, shortened: as §1

[11] = tested on: Saccharomyces cerevisiae BY4741 SeMeCo community; experiment: z-score of subpopulation abundance vs DMSO median, subpopulation auxotrophic for UM; higher = larger share of this subpopulation than in DMSO controls; details: 10 µM; 24 h; SM minimal medium; subpopulation (auxotrophy): UM
Procedure, shortened: as §1

[12] = tested on: Saccharomyces cerevisiae BY4741 SeMeCo community; experiment: z-score of subpopulation abundance vs DMSO median, subpopulation auxotrophic for HL; higher = larger share of this subpopulation than in DMSO controls; details: 10 µM; 24 h; SM minimal medium; subpopulation (auxotrophy): HL
Procedure, shortened: as §1

[13] = tested on: Saccharomyces cerevisiae BY4741 SeMeCo community; experiment: z-score of subpopulation abundance vs DMSO median, subpopulation auxotrophic for HLU; higher = larger share of this subpopulation than in DMSO controls; details: 10 µM; 24 h; SM minimal medium; subpopulation (auxotrophy): HLU
Procedure, shortened: as §1

[14] = tested on: Saccharomyces cerevisiae BY4741 SeMeCo community; experiment: z-score of subpopulation abundance vs DMSO median, subpopulation auxotrophic for HLM; higher = larger share of this subpopulation than in DMSO controls; details: 10 µM; 24 h; SM minimal medium; subpopulation (auxotrophy): HLM
Procedure, shortened: as §1

[15] = tested on: Saccharomyces cerevisiae BY4741 SeMeCo community; experiment: z-score of subpopulation abundance vs DMSO median, subpopulation auxotrophic for HUM; higher = larger share of this subpopulation than in DMSO controls; details: 10 µM; 24 h; SM minimal medium; subpopulation (auxotrophy): HUM
Procedure, shortened: as §1

[16] = tested on: Saccharomyces cerevisiae BY4741 SeMeCo community; experiment: z-score of subpopulation abundance vs DMSO median, subpopulation auxotrophic for LUM; higher = larger share of this subpopulation than in DMSO controls; details: 10 µM; 24 h; SM minimal medium; subpopulation (auxotrophy): LUM
Procedure, shortened: as §1

[17] = tested on: Saccharomyces cerevisiae BY4741 SeMeCo community; experiment: z-score of subpopulation abundance vs DMSO median, subpopulation auxotrophic for HLUM; higher = larger share of this subpopulation than in DMSO controls; details: 10 µM; 24 h; SM minimal medium; subpopulation (auxotrophy): HLUM
Procedure, shortened: as §1

SMILES | mean cell size [1] | z-score of prototroph abundance [2] | z-score of subpopulation abundance [3] | z-score of subpopulation abundance [4] | z-score of subpopulation abundance [5] | z-score of subpopulation abundance [6] | z-score of subpopulation abundance [7] | z-score of subpopulation abundance [8] | z-score of subpopulation abundance [9] | z-score of subpopulation abundance [10] | z-score of subpopulation abundance [11] | z-score of subpopulation abundance [12] | z-score of subpopulation abundance [13] | z-score of subpopulation abundance [14] | z-score of subpopulation abundance [15] | z-score of subpopulation abundance [16] | z-score of subpopulation abundance [17]
CN1CC(=O)N2[C@H](c3ccc4c(c3)OCO4)c3[nH]c4ccccc4c3C[C@@H]2C1=O [Tadalafil] | 12.3 ± 0.19 | -0.42 | 0.2 | 1.85 | -1.35 | 0.35 | 0.3 | 3.43 | 0.83 | -0.74 | -0.26 | 1.24 | 0.4 | 1.64 | 0.54 | 1.95 | 1.5
CSCC1CN(/N=C/c2ccc([N+](=O)[O-])o2)C(=O)O1 (stereo not given) [Nifuratel] | 13.05 ± 0.13 | 1.73 | 3.2 | 3.68 | -7.52 | 5.51 | -5.94 | 3.06 | 1.92 | -5.85 | -7.21 | 4.21 | -1.21 | 2.19 | -2.83 | -2.95 | 1.35
CC[C@H](Nc1ncnc2[nH]cnc12)c1nc2cccc(F)c2c(=O)n1-c1ccccc1 [Idelalisib (CAL-101, GS-1101)] | 12.58 ± 0.07 | -0.14 | -0.54 | -0.49 | 1.09 | 0.31 | 0.5 | -0.23 | -0.64 | 0.68 | 0.34 | -1.05 | -0.35 | 0.08 | -0.4 | 0.11 | -0.62
CC/C=C(\C(=O)N[C@@H]1C(=O)N2C(C(=O)OCOC(=O)C(C)(C)C)=C(COC(N)=O)CS[C@H]12)c1csc(N)n1 [Cefcapene Pivoxil Hydrochloride] | 12.3 ± 0.31 | -1.27 | 0.11 | 0.38 | 0.38 | 1.15 | 0.9 | 0.55 | 1.27 | 1 | 0.67 | 0.18 | -0.22 | 0.64 | 1.18 | 0.63 | 0.1
C[C@@H](c1ncncc1F)[C@](O)(Cn1cncn1)c1ccc(F)cc1F [Voriconazole] | 11.9 ± 0.18 | -11.6 | 0.27 | -2.55 | -0.12 | 12.8 | 1.96 | 1.93 | 10.2 | 9.96 | 16.4 | 6.37 | 16.6 | 41.5 | 14.4 | 5.58 | 16.5
Nc1nc(=O)[nH]cc1F [Flucytosine] | 13.9 ± 0.19 | -10.3 | -3.75 | -1.32 | 0.5 | 17.8 | 0.49 | -4.29 | 17.8 | 8.85 | 1.6 | 13.2 | 1.33 | 35.5 | 10.3 | 4.96 | 38.3
CCCCOC(=O)c1ccc(O)cc1 [Butylparaben] | 12.3 ± 0.29 | 1.77 | -0.57 | -0.62 | -0.7 |  | -1.79 | -0.49 | -1.19 | -1.93 | -1.24 | -0.99 | -1.3 | -0.41 | -1.38 | -0.62 | 0.07
Cn1c(=O)c2c(ncn2CC(O)CO)n(C)c1=O (stereo not given) [Dyphylline] | 12.55 ± 0.12 | 1.12 | -1.07 | -0.69 | 0.26 | -0.64 | -0.11 | -0.74 | -0.97 | -0.83 | -0.61 | -0.71 | -0.29 | -0.91 | -1.32 | -1.44 | -0.64
COC(=O)Nc1nc2cc([S+]([O-])c3ccccc3)ccc2[nH]1 (stereo not given) [Oxfendazole] | 12.59 ± 0.1 | 0.13 | 0.39 | -1.92 | 1.29 | 0.08 | 0.48 | -1.48 | -0.28 | 0.76 | 0.53 | 0 | -0.7 | -0.75 | 0.73 | -0.67 | -1.07
Nc1c(CC(=O)O)cccc1C(=O)c1ccc(Br)cc1 [Bromfenac Sodium] | 12.5 ± 0.043 | -0.27 | 0.38 | -0.45 | 0.73 | -0.02 | -0.11 | -0.28 | -0.15 | 0.19 | 0.59 | -0.68 | -0.92 | -0.09 | 0.05 | 0.39 | 0.3
OCCN1CCN(CCCN2c3ccccc3Sc3ccc(Cl)cc32)CC1 [Perphenazine] | 12.3 ± 0.2 | -0.28 | -0.42 | -0.47 | 0.29 | 0.04 | 0.15 | -0.01 | 0.07 | 0.72 | 0.06 | 0.11 | 0.1 | 0 | 0.73 | 0.66 | -0.22
CCN1CCCC1CNC(=O)c1cc(S(=O)(=O)CC)c(N)cc1OC (stereo not given) [Amisulpride] | 12.4 ± 0.13 | 0.14 | 0.12 | -0.08 | 0.31 | 0.19 | 0.33 | -0.1 | -1.17 | 0.3 | 0.04 | -0.73 | -0.63 | -0.87 | -0.03 | -0.21 | -0.8
CCN(Cc1ccncc1)C(=O)C(CO)c1ccccc1 (stereo not given) [Tropicamide] | 12.48 ± 0.099 | -0.08 | -0.16 | 0.34 | 0.43 | -0.6 | 0.14 | 0.83 | -0.12 | 0.5 | 0.23 | 0.16 | 0.42 | -0.45 | 0.16 | 0 | 0.01
CC(=O)OCC(COC(C)=O)OC(C)=O [Triacetin] | 12.4 ± 0.15 | 0.21 | -0.16 | -0.06 | 0.01 |  | -0.81 | 0.2 | 0.03 | 0.55 | -0.42 |  | -1.12 | -0.57 | 0.7 | 0.32 | -0.48
